In all, about 59,000 sequences were measured (the read-out: median about -0.00055, lowest 2% from about -2 on). Shown is part of a subset that was picked to be rich in the lowest values.
Assay: Identification of proteins required for the processing of the EWS-FLI1 nascent transcript;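 further: robust z of luciferase light less the median z of siRNAs with the same seed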
Conditions: TC32 Ewing sarcoma NR0B1-luc vs CMV-luc (EWS-FLI1 target promoter against control promoter), 48 h; screened at 20 nM (by protocol)
Procedure, shortened: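 TC32 Ewing sarcoma cells carrying NR0B1-promoter or CMV-promoter luciferase reporters were reverse-transfected with single siRNAs at 20 nM, three per gene genome-wide. Luminescence was read after 48 h and normalized to non-targeting controls.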

Row | Sequence | seed-corrected z-score
1 | UCACUGUAUCUAAUAAAGC against FRG1JP | -0.744
2 | UCUGUUAAUGCUAUUCUCC against C2orf61 | 0.146
3 | UUUCUUUUCGGCUCUAGGG against NKX2-5 | -1.12
4 | UUUGCUGGUAUUCUUCACC against ACYP2 | 0.0336
5 | UGAGUUUCCAUGCAUAGGA against GOLGA7 | -3.67
6 | UUAACAACUUUAGUCCUGC against EFHC1 | 0.0527
7 | AAAGUUCUCGAAAUGCUUC against GLOD4 | -0.0199
8 | UGAGUUCUGAUCGCAGUUC against MCC | -0.00975
9 | UUUUCUGCCUGAUCUAACU against MAP3K7CL | 0.11
10 | UCAUAUACAGCAAACGGGC against RHOJ | -0.695
11 | UGGUCUAAGGCUUUGAUGC against KLK2 | -0.348
12 | UAUUGAACUUCAAGGGUCG against EFTUD2 | -2.91
13 | AAAGAAGUAGAGGUAGGAC against OR6T1 | 0.724
14 | UACUGUUCCACUAGCUUCG against SF3A1 | -1.91
15 | UUCUUUUCCACCUCCAUAG against HDGF | -12.4
16 | UACAGACAUAUGUACAUCC against CCDC12 | -2.89
17 | AAUUCAUCCAUGAUUCUGC against FAM134B | -0.291
18 | UUAGGCUUAUUUCCCGCUC against BTN3A2 | -0.656
19 | AAACGAAACAUGACGACAC against RSG1 | -0.0435
20 | UACUUCUAUGUAGAGGUCC against AKIP1 | -0.138
21 | UCCAGUUCUCCGGUGAUCU against SYNE3 | 0.481
22 | UAGCCGCUGACUUUGAUGC against SLC39A13 | 0.264
23 | UUAUCACCCAUAGGAGCCU against LOC400965 | 0.18

Row | Sequence | seed-corrected z-score
24 | AUAAGCAACACCAUUAUGG against BOLL | 1.08
25 | AAAUGUACAGGGAUCCAGG against ACCSL | -2.2
26 | UUAGAAUCGACCGGCAUUC against KIT | 0.106
27 | UUCUUGGUGUUGUAGAAGG against AGPAT2 | 0.219
28 | AUAGGUGCGACUCUCAUCC against SYMPK | -2.35
29 | UAGACAUACAUUGAACUCC against SPINK6 | 1.21
30 | AAUACAAUGAGGAUGUUGC against MCHR2 | -0.242
31 | UGUAUCUCGAUCUUCACCG against STRN | -0.0881
32 | ACUCCAAUCAGUACAGUCC against NUP210L | -0.264
33 | AUACCUGCAGUGAACAUUU against ECH1 | -3.28
34 | AAACUUGUACACGUUCUUG against RPN2 | 1.31
35 | UGGGCUUGUAGAAGUGUCU against DGAT1 | -0.22
36 | UCCUCCCUAACAAAUAGGC against NUDT16 | -0.295
37 | AAGCGGUUAACGAAAAGGC against SLC2A1 | 1.37
38 | AAAGGUCAAUUCUUGAUGG against OR2L8 | 1.81
39 | UCGUUGCUCAGCAUCAAUC against SBNO1 | -0.827
40 | UUUGCCUCUUUCCUCAACC against ZBTB16 | -2.32
41 | AUAGGUGAGACGGAGGCUC against VASN | 0.00423
42 | AAUGCUUUUAAUGCUCUUC against CARHSP1 | -0.968
43 | AGAGUUUCUGGUAUAGACC against TAS2R38 | -2.98
44 | UAUUACUCAGCAGCUUUGC against TIPIN | -0.378
45 | AAAGAGGAAACGGUAGGCC against JAGN1 | -2.67
46 | UUUCCGUACAUGAAGCAGC against AGBL5 | -0.0403

Row | Sequence | seed-corrected z-score
47 | AUAGGUCUGAAUGAGCUGC against PLCD3 | -0.512
48 | UGAUGAUACACUGCAAGUC against IGSF3 | -2.96
49 | UCGUGGUUCUCAAUUUUGC against PKLR | -0.494
50 | UCUGUUACUUCUGGUUUGC against BAAT | -0.229
51 | AAGGUGAUAAGUACAGUCA against LINC00977 | 0.26
52 | UACUGAAUCACUCCCUUGA against GALK1 | -0.0112
53 | UCCAGUACCUUUUCCUUGG against LOC199882 | 0.35
54 | UAUCCGAUCACCACUCUCC against MYOM3 | -0.29
55 | UUCUUGUAGUCCUCUAGGC against FZD8 | 0.236
56 | AUACUCCACACCACAAAGC against LTB4R | 0.354
57 | UCAUCAUCUAAUAAAGUCC against MRO | -3.11
58 | AUCGGUAUAGUUGAUGCAC against SCN10A | 0.0881
59 | UAUGGUUAGAAGAUAUCCC against IDS | 1.1
60 | UACUGACUCCUUGUAUGCC against CSTF2T | 0.0375
61 | UCUUGGUCAGGUUUCCUCG against MUSTN1 | -0.107
62 | UUACUAGUAAUGGACCCGC against YTHDF2 | 1.05
63 | UUCACGGUCACAUUGCGCG against MAG | -0.22
64 | UGCUUUAACUGGAUACAUC against NPHP1 | -2.27
65 | ACAUGAUCCAUCCAAAUGC against CD163 | -0.0516
66 | UUGGGCAUAUGUUUGCUGC against TACO1 | 0.306
67 | UAGGAGCAGAGGAAUCUUC against SLC35F4 | 0.0717

Source: PubChem BioAssay AID1159506 (National Center for Advancing Translational Sciences (NCATS), 2015)
